# Shiga inhibitor: inhibitors of Shiga toxin in Vero cells; 9.2% of 290,000 active; AID 2315; Vero cells, Shiga toxin protein synthesis inhibition reporter; inhibition, % at 38.7 µM; in the data active = inhibition mostly above about 28%, no sharp cut-off; inactive = mostly below about 43%; also: 0% is about no effect
# Pf growth 96h: P. falciparum growth inhibition at 96 hour, primary screen for plastid delayed-death inhibitors. P. falciparum luciferase reporter growth, 96 h. Potency, µM (series often up to 28.7 µM), for inactives: at the top dose activity change, negative = inhibition, actives largely listed as inhibitors. 6.9% of 320,000 active. AID 504834; also: potency is read from the fitted curve at half-maximal effect; % is scaled to controls: 0 for no effect and ±100 for the full control effect
#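 Cell-based qHTS: luciferase-tagged P. falciparum in erythrocytes (2% hematocrit, 0.05% parasitemia final) incubated with compounds for 96 hours, 37 C, 5% CO2; luciferase detection reagent then added and luminescence measured.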
# HCV inh: inhibitors of hepatitis C virus infection; Potency, µM (titrated, usually from 41.8 µM), for the others: at the top dose activity change, negative = inhibition, usual class: inhibitors; Huh7.5.1 HCVcc-Cre infection, luciferase reporter, 44 h; 3.4% of 340,000 active; also: potency is read from the fitted curve at half-maximal effect; % is scaled to controls: 0 for no effect and ±100 for the full control effect
#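 Reporter virus HCVcc-Cre (~0.5 moi) infects cells exposed to compound; seeding density 1,000 cells/well with 4 h settling beforehand. Luminescence, 15 sec read, taken 44 h post-infection following a 15 min RT substrate incubation.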
# AMA1 RON2 block: AMA1-RON2 (P. falciparum) interaction inhibition | 0.2% of 360,000 active | Potency, µM (top dose mostly 58.2 µM), for inactives: top-dose activity change, negative = inhibition, hits mostly inhibitors | AlphaScreen AMA1-biotinylated RON2 peptide binding;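 also: potency is read from the fitted curve at half-maximal effect; 0% = vehicle wells and -100% = peptide control; nearly all actives have a fitted effect of over 45% in size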
#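 AMA1 (3D7) with his tag at 25 nM final met compounds first, then biotinylated RON2 peptide at 25 nM; detection used donor plus acceptor beads, 10 µg/mL apiece, read by AlphaScreen after 30 min at room temperature.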
# Cycloheximide cs: counter-screen hit for Shiga toxin inhibitors, cycloheximide. max response, %. 12% of 300,000 active. cell reporter, cycloheximide protein synthesis inhibition counterscreen; in the data active = max response mostly above about 13%, no sharp cut-off; inactive = mostly below about 14%; also: read at 38.3 µM for the half of the compounds with a filed dose; 0% is about no effect
# Pf growth 48h: P. falciparum growth inhibition at 48 hours (one generation); P. falciparum luciferase growth in erythrocytes, 48 h; Potency, µM (series often up to 28.7 µM), for the others: top-dose activity change, negative = inhibition, actives largely listed as inhibitors; 5.9% of 310,000 active; also: potency is read from the fitted curve at half-maximal effect; % is scaled to controls: 0 for no effect and ±100 for the full control effect
#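 In quantitative HTS format, infected erythrocytes bearing luciferase-reporter parasites were treated for a single generation at 37 C. Luminescence after adding detection reagent served as the growth measure.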
# * = called active by the depositor; i = inactive; u = inconclusive; x = no result shown; [ ] = another dose, or the depositor's remark. An excerpt weighted towards active compounds, which were near 21% of everything screened. Unless noted, calls follow the shape of the dose curve; as a rule, active = well fitted curve in the direction sought with a large enough effect; inconclusive = small, poorly fitted or top-dose-only effect, or another doubt; inactive = no such curve, though single readings can be large; an effect the other way counts as inactive or inconclusive.
SMILES,Shiga inhibitor,Pf growth 96h,HCV inh,AMA1 RON2 block,Cycloheximide cs,Pf growth 48h
CC(C)(C)C(=O)COc1ccccc1[N+](=O)[O-],-6,-45%[1.15 µM],17%,-5%,-3,17%
CCOC(=O)CC1(C)Sc2ccccc2N1S(=O)(=O)c1ccc(C)cc1 (configuration not stated),x,x,x,18%,x,x
CC1(C)ON=C(c2cccc(F)c2)NC1=O,x,x,x,6%,x,x
CCCNC(=S)N1CC2(C)CN(C(=O)C(=O)OC)CC(C)(C1)C2=O,2,73%,-2%,-1%,12,13%
O=C(Nc1cccc(C(F)(F)F)c1)c1ccc2sc([C@H]3C[C@H](O)[C@@H](CO)O3)nc2c1,x,x,x,10%,x,x
CC(=O)Nc1ccc(S(=O)(=O)Nc2ccc(-n3cnnn3)cc2)cc1,x,u,-18%,-4%,x,-20%
CCN(CC)c1ccc(NC(=O)c2ccc3c(c2)c(C)c(C)n3C)cc1,10,u,u,7.9µM*,8,u
CC(=O)c1cc2c(cc1NC(=O)CSc1ncccn1)OCO2,x,x,x,7%,x,x
NC(=O)C12CCCC(Br)(CCC1)C2,11,9%,8%,5%,-1,6%
COc1ccc(-c2nc3n(c2C)CCC3)cc1,71*,128%,-15%,-2%,27*,60%
O=C(Cc1ncc(C(F)(F)F)cc1Cl)NCc1cccnc1,-12,32%,1%,0%,-2,-6%
COc1cccc(NC(=O)CCS(=O)(=O)c2cccs2)c1,78*,-20%,1%,4%,47*,87%
Cc1ccc(Nc2nc(N)c([N+](=O)[O-])c(NCCO)n2)cc1C,62,-23%,u,-18%,27*,10%
COCCn1c(SCC(=O)N2CCCC2)nnc1C(C)C,3,5.2µM*,10%,4%,-3,31%
O=C(NCc1ccccc1)c1ncn[nH]1,-3,0%,24%,-15%,-1,70%
O=C(NCc1cccnc1)Nc1ccc([N+](=O)[O-])cc1,2,u,1%,0%,11,-6%
CC(C)(C)N/C=C(\C#N)S(=O)(=O)c1ccc(Br)cc1,-4,u,14%,-9%,-3,u
COc1ccc(C(C)=O)cc1CSc1nnc(-c2ccc(Cl)cc2)n1-c1ccccc1,-25,9.3µM*,7.9µM*,-17%,9,u
CCOC(=O)Cn1ncn(-c2ccc(OC(F)(F)F)cc2)c1=O,7,u,26%,39%,-3,27%
Cc1ccc(NC(=O)CN2CCC(NC(=O)C3CCCCC3)CC2)c(Br)c1,-12,12µM*,-4%,10%,-4,-2%
Cc1cn(CC(=O)NCC(c2ccccc2)c2ccccc2)c(=O)[nH]c1=O,x,x,5%,0%,x,x
COc1ccc(Cl)cc1N1Cc2ccccc2C1,-3,x,-2%,6%,-4,13µM*
CCC(=O)N(CCC(Cc1ccccc1)c1ccc2c(c1)OCO2)Cc1ccccc1F (configuration not stated),-22,12µM*,-17%,-14%,3,u
O=C(CSc1nnnn1C1CCCC1)NCc1ccc2c(c1)OCO2,-8,10µM*,11%,8%,-3,4%
CCC(=O)N1CCc2cc(S(=O)(=O)N3CCN(c4cc(Cl)ccc4C)CC3)ccc21,-4,5.2µM*,14%,-1%,-3,-15%
SMILES,Shiga inhibitor,Pf growth 96h,HCV inh,AMA1 RON2 block,Cycloheximide cs,Pf growth 48h
Cc1noc(C)c1CSCC(=O)Nc1cc(Cl)ccc1N1CCCCC1,x,6.6µM*,10µM*,-7%,x,u
COc1cc(C(=O)N2CCCN(C)CC2)cc(OC)c1C,-12,0%,15%,-6%,5,1%
COc1ccccc1-c1sc2ccccc2c1-c1ccc2c(c1)OCO2,1,5.2µM*,u,-11%,1,4.7µM*
C/C(=C\C(=O)c1c(O)cc(C)oc1=O)N(C)C,6,22%,19%,2%,5,7%
CCCn1c(SCC(=O)Nc2cccc(NC(C)=O)c2)nnc1C(C)C,-12,4.1µM*,13%,4%,2,11%
O=C(Oc1ccc(/C=N/NC(=O)c2ccccc2F)cc1)c1ccccc1,83*,u,15%,-9%,27*,12%
COc1ccc(/C=N/N2CCOCC2)cc1COc1ccc(F)cc1,25,20%,-10%,-1%,35*,u
O=C(CSc1nnc(-c2ccccc2Cl)o1)Nc1ccccn1,73*,24%,1%,29%,48*,37%
Cc1ccc(CNC(=O)C2CC(c3cccc([N+](=O)[O-])c3)=NO2)o1 (configuration not stated),64*,10%,1%,3%,33*,18%
COc1cc(C=NNc2ccccc2)ccc1OC(=O)c1ccccc1,x,x,x,-2%,x,x
CC1CCN(C(=O)CNC(=O)c2cccc(OC(F)F)c2)CC1,49*,14%,-7%,-2%,18*,58%
Cc1ccc(CNC(=O)C2CC(c3cc(C(F)(F)F)cc(C(F)(F)F)c3)=NO2)o1 (configuration not stated),17,48%,24%[8.37 µM],18%,-4,22%
COCC(C)NCc1ccc(OC)c(Br)c1 (configuration not stated),-17,12µM*,5%,-20%,-5,-29%
Cc1ccc(-n2nc(-c3ccccc3)cc2Nc2ccccc2N)cc1,4,-100%,5%,-23%,-2,u
CCN(CC)S(=O)(=O)c1ccc2oc(SCC3CN=C(c4ccc(OC)cc4)S3)nc2c1 (configuration not stated),5,79%,11µM*,1%,14,u
O=C(CCNC(=O)c1ccc([N+](=O)[O-])cc1)NCc1cccs1,x,x,13%,-7%,x,x
CCOc1cc(/C=N/Nc2nc(Nc3ccccc3)nc(N3CCCCC3)n2)ccc1OCC(=O)O,-6,21%,6%,-23%,3,-16%
CCOC(=O)/C=C/COc1ccccc1[N+](=O)[O-],102*,21%,3%,13%,47*,100%
COC(=O)c1cc(NC(=O)COC(=O)C2CCC2)cc(C(=O)OC)c1,x,31%,13%,0%,x,1%
O=[N+]([O-])c1cccc(S(=O)(=O)N2CCCCC2c2cccnc2)c1 (configuration not stated),-2,u,-27%,-4%,-1,u
O=C(O)C1(c2ccccc2)CCN(S(=O)(=O)c2cccc(Cl)c2)CC1,30,23%,17%,1%,-1,26%
COc1ccc(/C=C/C(=O)c2c(O)cc(C)oc2=O)c(OC)c1,8,21%,11µM*,13%,24*,116%
COC(=O)C1=C(c2cccc(OCc3ccccc3)c2)C[C@@H]2CC[C@H]1N2C(=O)NCCc1ccc(F)cc1,x,u,u,-2%,x,7.4µM*
O=c1c2ccccc2sn1-c1cc(S(=O)(=O)N2CCOCC2)ccc1N1CCCC1,21,u,-22%,47%,6,x
